This is a sample that favours compounds with a hit; in the whole collection about 2.3% have one here.
YB-1 expr inh = YB-1 expression inhibition; 30,000 compounds, 0.37% hits; AID 434959; U2OS, qRT-PCR YB-1 vs CDIP delta delta Cp, 16 h; hits give high values; zero = DMSO, each unit about twofold; delta delta Cp (YB-1 minus CDIP) (no concentration beside the values);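 active = delta delta Cp rounded down to an integer at or above 3, about 3 SD of DMSO wells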;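 also: higher means less YB-1 transcript or more CDIP transcript relative to DMSO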
ROS inducer = raises reactive oxygen species in U2OS cancer cells; AID 624156; 46,000 compounds, 2% hits; U2OS ROS induction, H2DCF-DA fluorescence; ROS induction (% of piperlongumine), % at 10 µM; in the data active = ROS induction above about 79%, passing the limit was not always enough;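 also: 0% = DMSO vehicle median and 100% = reference compound median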
Numbers without * were called inactive; · = not tested or not shown.

SMILES	YB-1 expr inh	ROS inducer
CCC(C(=O)Nc1ccccc1F)n1c(SCc2ccc(F)cc2)nc2ccncc21 (configuration not stated)	·	17.1
COc1ccc(S(=O)(=O)Nc2ccc3c(c2)CC(=O)N([C@H](C)CO)C[C@@H](C)[C@H](CN(C)CC2CC2)O3)cc1	3.18*	12.4
COc1ccc(C(=O)Nc2ccc(N3CCN(C(=O)OC(C)(C)C)CC3)nc2)cc1	·	-9.9
C[C@H]1CN([C@@H](C)CO)C(=O)c2cccc(NC(=O)Nc3ccccc3)c2O[C@@H]1CN(C)Cc1ccc(Cl)c(Cl)c1	0.105	89.1*
COc1ccc(S(=O)(=O)Nc2ccc3c(c2)CC(=O)N([C@@H](C)CO)C[C@@H](C)[C@@H](CN(C)C(=O)Nc2ccc4c(c2)OCO4)O3)cc1	-0.0394	80.5*
C[C@@H]1CN([C@H](C)CO)C(=O)c2cccc(NC(=O)CCCCCC(=O)Nc3ccccc3N)c2O[C@@H]1CN(C)Cc1ccc2c(c1)OCO2	0.0247	-5.5
Cc1onc(-c2ccccc2)c1-c1ccnn1C(=O)c1ccc(Cl)cc1	·	-15.7
C[C@H]1CN([C@@H](C)CO)C(=O)Cc2cc(NC(=O)NC3CCCCC3)ccc2O[C@H]1CN(C)S(=O)(=O)c1ccc(Cl)cc1	-0.0886	129.9*
CC(C)CC1C(=O)N2CCC[C@H]2C2(O)O[C@](NC(=O)C3C=C4c5cccc6[nH]c(Br)c(c56)C[C@H]4N(C)C3)(C(C)C)C(=O)N12 (some centres not stated)	0.207	24.1
C=C(C(=O)O[C@H]1C/C(C)=C\CC/C(CO)=C\[C@H]2OC(=O)C(=C)[C@H]12)C(O)CO (some centres not stated)	0.927	-6.5
COC(CNc1ncnc2c1c(-c1ccccc1)cn2-c1ccc(C)cc1)OC	·	55.6
O=C1/C(=C/c2ccccc2O)N=C2CCCCCN12	·	36.1
CCOC(=O)CN1C(=O)S/C(=C\c2ccccc2OCc2ccccc2F)C1=O	·	102.5*
Cc1ccc2nc(SCc3c(C)c(C)cc(C)c3C)[nH]c2c1	·	-19.1
O=C1N(CCS(=O)(=O)c2ccccc2)Cc2ccccc2[C@@H]2OC(c3ccc(OCCCO)cc3)=N[C@]12CCS(=O)(=O)c1ccccc1	0.408	95.6*
Cn1cnc2c(cnn2-c2ccc(F)cc2)c1=O	·	-11.1
C[C@@H]1CN([C@@H](C)CO)C(=O)c2cccc(NC(=O)CCCCCC(=O)Nc3ccccc3N)c2O[C@@H]1CN(C)Cc1ccc(Oc2ccccc2)cc1	-0.161	135.5*
CC1(C)CC(C)(c2ccccc2)c2cc(SC#N)ccc2N1 (configuration not stated)	0.172	113.6*
O=C1O[C@H](c2ccccc2)[C@H](c2ccccc2)N2[C@H]1[C@@H](C(=O)NC[C@H](O)c1ccccc1)[C@]1(C(=O)Nc3ccc(C#CC4(O)CCCCCC4)cc31)[C@H]2c1ccccc1OCCO	-0.496	27.5
Cc1cccc(-c2nc3ccccc3c(=O)n2OC(=O)c2ccc(C)c(C)c2)c1	·	-20.8
COCc1cc(C)nc2sc3c(=O)n(Cc4ccccc4)nnc3c12	·	2.0
C[C@@H]1CN([C@H](C)CO)C(=O)Cc2cc(NC(=O)C3CC3)ccc2O[C@@H]1CN(C)S(=O)(=O)c1ccc(Cl)cc1	-0.405	4.9
C[C@H](CO)N1C[C@H](C)[C@@H](CN(C)Cc2ccc(Oc3ccccc3)cc2)Oc2c(NC(=O)Nc3ccccc3)cccc2C1=O	0.0895	101.2*
CC(=O)N/C(N)=N/c1nc2ccccc2o1	·	-11.8
C[C@@H]1CN([C@H](C)CO)C(=O)c2cc(NC(=O)Cc3ccccc3)ccc2O[C@@H]1CN(C)S(=O)(=O)c1ccccc1	17.6*	-1.9
SMILES	YB-1 expr inh	ROS inducer
CC(C)NC(=O)N(C)C[C@H]1Oc2ccc(NC(=O)Nc3ccc4c(c3)OCO4)cc2CC(=O)N([C@@H](C)CO)C[C@@H]1C	0.259	-6.2
O=C(Nc1ccccc1)c1ccc(CSc2nnc(-c3ccncc3)n2-c2ccccc2)cc1	·	109.2*
CCOC(=S)SCc1cn2cccnc2n1	·	-6.4
COc1ccc(C#Cc2cnc3c(c2)C(=O)N([C@H](C)CO)C[C@H](C)[C@H](CN(C)S(=O)(=O)c2ccc(C)cc2)O3)cc1OC	0.265	139.9*
COc1ccccc1N1CCN(C2CCN(Cc3cc(OC)c(OC)c(OC)c3)CC2)CC1	·	-9.1
O=C(CSc1ncnc2c1nnn2Cc1ccc(F)cc1)c1ccccc1	·	21.6
CCOC(=O)C(C)Sc1ncnc2c1nnn2-c1ccc(OC)cc1 (configuration not stated)	·	179.0*
C[C@@H]1CN([C@H](C)CO)C(=O)c2cccc(NC(=O)CCCCCC(=O)Nc3ccccc3N)c2O[C@@H]1CN(C)Cc1ccc(Oc2ccccc2)cc1	-0.246	9.1
C[C@H](CO)N1C[C@H](C)[C@H](CN(C)CC2CC2)Oc2c(NC(=O)CCCCCC(=O)Nc3ccccc3N)cccc2C1=O	0.00279	-7.3
C[C@@H]1CN([C@H](C)CO)C(=O)c2cccc(NC(=O)Nc3ccccc3)c2O[C@@H]1CN(C)Cc1ccc(Oc2ccccc2)cc1	-0.291	13.2
C[C@H](CO)N1C[C@H](C)[C@H](CN(C)C(=O)Nc2ccc(F)cc2)Oc2ncc(-c3ccccc3)cc2C1=O	0.111	42.3
O=C(CSc1nc2ccccc2s1)Nc1ccncc1	·	-8.4
CCc1ccc(N=Cc2c(O)n(-c3ccccc3)c(=O)c3ccccc23)cc1	-0.492	-3.7
